# Compound activity from PubChem BioAssay.
# p53null 32C kill: selectivity test: cytotoxicity in p53 null cells, permissive temperature | H1299-neo p53 null cells, ATP luminescence, 24 h, 32C | Potency, µM (top dose mostly 46.1 µM), for the others: at the highest dose activity change, negative = cytotoxicity, hits mostly cytotoxic | hit rate 0.62% among 55,000 | AID 903;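 note: potency is the fitted concentration of half-maximal effect; 0% = DMSO only and -100% = full killing by 100 µM tamoxifen; nearly all actives have a fitted effect of over 55% in size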
#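 AC50 values derive from Hill modelling of qHTS concentration-response data (up to 46 uM) in H1299-neo cells. Cells were treated 24 h at 32C following overnight attachment at 37C; viability was read as cellular ATP.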
# GPR32 ag: agonists of human resolvin D1 receptor DRV1 (GPR32) | hit rate 2.5% among 48,000 | CHO-K1 GPR32 beta-arrestin PathHunter luminescence, 90 min; zero percent set by DMSO-only wells | activation, % at 76.9 µM | AID 1346428;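 active = activation of at least 60% and not above a set upper limit, about 1 call in 100 departs from these limits; inconclusive = activation of 40% to 60%, or above that upper limit; inactive = activation under 40%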; note: 0% is about no effect
#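 Step 1: seed CHO-K1 GPR32 beta-arrestin cells, 2,500/well, overnight at 37 °C. Step 2: add compounds, 90 min at 37 °C. Step 3: detection reagent, 1 h ambient, then luminescence.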
# FH mod: Identification of activators of human fumarate hydratase by quantitative high-throughput screening; Potency, µM (titrated, usually from 79.9 µM), inactives show at the highest dose activity change, negative = inhibition, usual class: inhibitors; hit rate 0.22% among 54,000; FH coupled MDH/diaphorase resazurin fluorescence, 15 min; Fumarate hydratase, mitochondrial (Homo sapiens), P07954; AID 1347055, 2019; note: potency is the fitted concentration of half-maximal effect; % is set by controls: 0 for no effect and ±100 for the full control effect; the screen sought activators but most active calls are inhibition curves; nearly all actives have a fitted effect of over 45% in size
# p53null 39C kill: selectivity test: cytotoxicity in p53 null cells, nonpermissive temperature | H1299 p53-null (neo) cells, 39C, ATPlite viability, 24 h | Potency, µM (series often up to 46.1 µM), for inactives: at the top dose activity, negative = cell killing, hits mostly cytotoxic | hit rate 0.97% among 55,000;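 note: potency is the fitted concentration of half-maximal effect; 0% = DMSO only and -100% = full killing by 100 µM tamoxifen; nearly all actives have a fitted effect of over 50% in size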
#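 ATP-luminescence viability readout (ATPlite, 20 min RT) after 24 hr compound treatment at 39C of H1299-neo or H1299-p53A138V cells; titration up to 46 uM; normalized to DMSO and 100 uM tamoxifen; Hill-fit AC50.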
# NTMT1 inhibitor: inhibitors of human N-terminal methyltransferase NTMT1; NTMT1 MTase-Glo SAH luminescence, purified enzyme; Q9BV86; AID 1645870; hit rate 2.5% among 59,000; Potency, µM (highest dose often 114 µM), for the others: at the top dose activity change, negative = inhibition, hits mostly inhibitors;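 note: potency is the fitted concentration of half-maximal effect; plate controls were DMSO vehicle for no effect and no enzyme for full effect; nearly all actives have a fitted effect of over 65% in size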
# GALC G270D act: raises human GALC G270D mutant activity in cells. P54803. hit rate 0.1% among 45,000. Potency, µM (highest dose often 57.5 µM), most hits filed as activators. 145M-Twi-hGALC-G270D cells (Twitcher mouse brain line with human GALC G270D), HMU-beta-Gal fluorescence, 48 h; note: potency is the fitted concentration of half-maximal effect; 0% is about no effect; nearly all actives have a fitted effect of over 65% in size
# Target sequence (P54803 whole entry G286D): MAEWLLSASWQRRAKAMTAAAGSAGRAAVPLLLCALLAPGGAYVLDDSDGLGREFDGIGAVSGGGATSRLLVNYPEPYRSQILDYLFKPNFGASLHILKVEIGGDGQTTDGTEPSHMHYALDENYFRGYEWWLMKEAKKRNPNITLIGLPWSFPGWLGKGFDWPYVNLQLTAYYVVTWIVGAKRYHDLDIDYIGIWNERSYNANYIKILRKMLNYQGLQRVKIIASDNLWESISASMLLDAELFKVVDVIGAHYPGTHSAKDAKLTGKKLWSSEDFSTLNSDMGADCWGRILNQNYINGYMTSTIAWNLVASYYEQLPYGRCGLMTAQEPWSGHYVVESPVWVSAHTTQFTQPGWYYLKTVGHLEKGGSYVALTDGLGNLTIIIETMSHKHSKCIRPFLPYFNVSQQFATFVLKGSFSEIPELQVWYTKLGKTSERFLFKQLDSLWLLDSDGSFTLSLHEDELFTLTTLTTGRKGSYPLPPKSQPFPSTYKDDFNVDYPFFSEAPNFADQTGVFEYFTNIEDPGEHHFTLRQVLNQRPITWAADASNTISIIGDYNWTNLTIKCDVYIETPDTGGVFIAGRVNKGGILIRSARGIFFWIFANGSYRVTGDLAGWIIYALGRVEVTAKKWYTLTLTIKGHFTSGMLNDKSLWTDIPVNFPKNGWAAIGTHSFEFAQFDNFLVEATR
#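 Live 145M-Twi cells (Twitcher mouse brain-derived, GALC-null) stably expressing human GALC-G270D, with a wild-type GALC line, were compound-treated. Residual GALC activity was then read as fluorescence from 0.1 mM final HMU-β-gal at pH 5.2; higher signal means activation.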
# Sfp qHTS opt: inhibitors of Bacillus subtilis Sfp PPTase, optimization followup | shares compounds with NTMT1 inhibitor | Potency, µM (top dose mostly 114 µM), for the others: top-dose activity change, negative = inhibition, usual class: inhibitors | hit rate 78% among 230 | AID 540350 | purified Sfp PPTase enzyme activity, qHTS
# HM489 growth: Sfp PPTase inhibitors: growth inhibition of B. subtilis HM489; shares compounds with NTMT1 inhibitor; B. subtilis HM489 (acpS-) growth, BacTiter-Glo, 5 h; Potency, µM (series often up to 114 µM), without a hit: top-dose activity change, negative = inhibition, hits mostly inhibitors; hit rate 50% among 220
# Sfp gel opt: Sfp PPTase inhibition, gel-based detection; shares compounds with NTMT1 inhibitor; purified Sfp PPTase, gel-based product detection; Potency, µM (top dose mostly 250 µM), without a hit: at the highest dose activity change, negative = inhibition, usual class: inhibitors; hit rate 54% among 220
# Sfp gel: Sfp phosphopantetheinyl transferase inhibition, gel detection | shares compounds with NTMT1 inhibitor | purified Sfp PPTase, gel-based product detection | Potency, µM (top dose mostly 250 µM), inactives show top-dose activity change, negative = inhibition, actives largely listed as inhibitors | hit rate 90% among 45 | AID 602362
# Sfp SAR2: inhibits B. subtilis Sfp PPTase in second SAR round; shares compounds with NTMT1 inhibitor; purified Sfp enzyme, PPTase activity, qHTS; Potency, µM (series often up to 57.1 µM), inactives show at the highest dose activity change, negative = inhibition, hits mostly inhibitors; hit rate 87% among 230; AID 602370
# hGST A1-1 inh: hGST A1-1 enzyme inhibition, Sfp SAR counter-screen | shares compounds with NTMT1 inhibitor | Potency, µM (highest dose often 114 µM), for the others: at the top dose activity change, negative = inhibition, hits mostly inhibitors | hGST A1-1 enzyme activity counter-screen, qHTS | AID 602391 | 55 tested, under 10 active
# HSD17B4 inh: counter-screen for HPGD inhibitors: human HSD17B4 inhibition | shares compounds with NTMT1 inhibitor | purified HSD17B4, estradiol/NAD+, NADH fluorescence | Potency, µM (titrated, usually from 57.1 µM), without a hit: at the top dose activity change, negative = inhibition, actives largely listed as inhibitors | hit rate 10% among 230 | AID 743187
# ALDH1A1 inh: ALDH1A1 (human) inhibition, HPGD counter-screen. hit rate 93% among 230. Potency, µM (highest dose often 57.1 µM), for the others: at the top dose activity change, negative = inhibition, hits mostly inhibitors. recombinant ALDH1A1, NADH fluorescence, propionaldehyde/NAD+. shares compounds with NTMT1 inhibitor
# An asterisk follows results filed as active; i = inactive; ? = inconclusive; / = no result given; ! = a repeat was not active; [ ] = another dose, or the depositor's remark. A selection: hits, their analogues and other compounds. The true share with any hit is near 3.9%. Unless noted, calls come from the whole dose curve; as a rule, active = well fitted curve in the direction sought with a large enough effect; inconclusive = small, poorly fitted or top-dose-only effect, or another doubt; inactive = no such curve, though single readings can be large; an effect the other way counts as inactive or inconclusive.
SMILES,p53null 32C kill,GPR32 ag,FH mod,p53null 39C kill,NTMT1 inhibitor,GALC G270D act,Sfp qHTS opt,HM489 growth,Sfp gel opt,Sfp SAR2,HSD17B4 inh,ALDH1A1 inh,others
FC(F)(F)c1cccc(N2CCN(C(=S)Nc3cc4ccccc4cn3)CC2)c1,/,/,/,/,/,/,47µM*,-1%,16µM*,13µM*,24µM*,15µM*,
COc1ccc(Cn2c(C(=O)O)c(CNCCc3ccco3)c3ccc(OC)cc32)cc1,-5%,1,-30%,?,-10%,i,/,/,/,/,/,/,
Cc1cc(C)nc(NC(=S)N2CCN(c3ncccc3C#N)CC2)c1,/,/,/,/,?,/,0.58µM*,?,?,1.2µM*,-29%,22µM*,hGST A1-1 inh=?
Cc1ccnc(NC(=S)N2CCCN(c3cccc(C(F)(F)F)c3)CC2)c1,/,/,/,/,?,/,4.7µM*,7.4µM*,1.3µM*,1.6µM*,-9%,1.7µM*,Sfp gel=1.9µM*;hGST A1-1 inh=?
CCOc1ccc(NC(=O)NCCCN2CCN(c3ccc(F)cc3)CC2)cc1,7%,9,-3%,9%,-1%,i,/,/,/,/,/,/,
FC(F)(F)c1cccc(N2CCN(C(=S)Nc3ncnc4ccccc34)CC2)c1,/,/,/,/,?,/,?,5.9µM*,?,9.1µM*,?,6.8µM*,
Cc1ccnc(C(=S)N2CCN(c3cccc(C(F)(F)F)c3)CC2)c1,/,/,/,/,-2%,/,?,?,6%,?,-7%,17µM*,
Cc1ccc(Nc2c(-c3ccc(N4CCOCC4)cc3)nc3ncccn23)cc1,-1%,-19,-4%,-20%,21%,i,/,/,/,/,/,/,
O=C1CCCC2=C1C(c1ccccc1I)N=C(Nc1nc3ccccc3o1)N2 (stereo not drawn),/,/,1%,/,5%,/,/,/,/,/,/,/,
COc1cccc(NC(=S)N2CCN(c3ncc(C(F)(F)F)cc3Cl)CC2)n1,/,/,/,/,?,/,?,12%,5%,4.6µM*,-13%,1.1µM*,
COc1cc(/C=C(\C#N)c2nc3ccccc3[nH]2)ccc1OCc1ccccc1F,-10%,9,-3%,-18%,3%,i,/,/,/,/,/,/,
Cc1cc(C)nc(NC(=S)N2CCN(c3cncs3)CC2)c1,/,/,/,/,?,/,7.4µM*,25%,16µM*,4.6µM*,-18%,24µM*,
Cc1ccnc(NC(=S)N2CCN(c3cccc(C(F)(F)F)c3)CC2)c1,/,/,/,/,/,/,4.7µM*,12µM*,0.32µM*!,0.65µM*,-25%,7.6µM*,Sfp gel=4.3µM*;hGST A1-1 inh=-3%
FC(F)(F)c1cccc(N2CCN(C(=S)Nc3cc(C(F)(F)F)ccn3)CC2)c1,/,/,/,/,?,/,5.1µM*,7.4µM*,?,?,-12%,19µM*,Sfp gel=-5%;hGST A1-1 inh=?
COc1cc(C2c3c(-c4c(C)cc(C)cc4O)n[nH]c3C(=O)N2CCO)cc(OC)c1OC (stereo not drawn),-4%,?,-2%,-10%,10%,i,/,/,/,/,/,/,
Cc1ccccc1NC(=O)c1cc2sccc2n1Cc1ccc(F)cc1,-2%,-8,-4%,-4%,3%,i,/,/,/,/,/,/,
O=C(NCCc1ccccc1)c1ccc(CSc2nc3cccnc3n2Cc2ccc(F)cc2)cc1,12%,0,-22%,-1%,-2%,i,/,/,/,/,/,/,
COCc1c(O)c(C(=O)O)c(C)c2c1OC(=O)c1c(C)cc(O)c(CO)c1O2,/,/,-11%[53.3 µM],/,?,/,/,/,/,/,/,/,
COc1cccc(CNC(=O)Nc2nc(-c3ccncc3)cs2)c1,/,/,-2%,/,-9%[57.5 µM],/,/,/,/,/,/,/,
CSCC[C@H](NC(=O)[C@H](CCSC)NC(=O)CNC(=O)[C@H](Cc1ccc(O)cc1)NC(=O)[C@H](Cc1ccccc1)NC(=O)[C@H](CCCN=C(N)N)NC(=O)[C@H](CC(=O)O)NC(=O)[C@@H]1CCCN1C(=O)[C@H](CC(=O)O)NC(=O)[C@@H]1CCCN1C(=O)[C@@H]1CCCN1C(=O)[C@@H](N)CC(=O)O)C(N)=O,/,/,8%[20.6 µM],/,10%[12.6 µM],/,/,/,/,/,/,/,
CCOc1ccccc1C(=O)Nc1ccc2nc3c(c(Nc4ccc(OC)c(OC)c4)c2c1)CCCC3,?,-21,-12%,?,-8%,i,/,/,/,/,/,/,
Cc1oc(-c2cccc(Cl)c2)nc1CN1CCC(C(=O)NC(C)C)CC1,0%,-8,-2%,-19%,-7%,i,/,/,/,/,/,/,
CN(C)c1ccc2nc(NC(=S)N3CCN(c4cccc(C(F)(F)F)c4)CC3)sc2c1,/,/,/,/,13%[57.5 µM],/,?,?,20µM*,10µM*,?,9.6µM*,
Cc1ccnc(NC(=S)N2CCN(c3cccc(C(F)(F)F)c3)C2)c1,/,/,/,/,-11%[57.5 µM],/,3%,-28%,?,0.81µM*,-8%,22µM*,
Cc1ccnc(N=C(N)N2CCN(c3cccc(C(F)(F)F)c3)CC2)c1,/,/,/,/,/,/,?,?,1%,36µM*,/,/,Sfp gel=1%;hGST A1-1 inh=?
